# Assay outcomes: PubChem BioAssay, The Scripps Research Institute Molecular Screening Center
# PRMT1 inh: PRMT1 methyltransferase inhibitors, primary screen, biochemical, fluorescence polarization; inhibition, % at 2.79 µM; AID 652257, 2013; hit rate 1.3% among 370,000; recombinant PRMT1, activity-based probe fluorescence polarization; Protein arginine N-methyltransferase 1 (Homo sapiens), Q99873;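 active = inhibition above about 21% made by adding two undisclosed values, limit read from the data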
# SIAE inh: human SIAE inhibitors, primary screen, biochemical, fluorescence polarization, FP-Rh probe, 1536-well HTS; Sialate O-acetylesterase (Homo sapiens), Q9HAT2; SIAE FP-Rh probe binding; inhibition, % at 9.66 µM; hit rate 0.69% among 370,000; AID 1053197, 2014;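 active = inhibition above a cutoff: mean of compounds within the control limits plus 3 SD of those, cut at about 17% in these data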;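 also: 0% = plate median of compound wells and 100% = probe without SIAE protein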
# TCR CD3 inh: inhibitors of human TCR-CD3 interaction, primary screen, biochemical, fluorescence, TAMRA-labeled TCR probe; T-cell receptor (TCR); inhibition, % at 9.4 µM; hit rate 0.37% among 360,000; AID 651800, 2012;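 also: recombinant mutant TCR 2C K166C tagged with TAMRA read by polarization; 0% = receptor in buffer alone and 100% = receptor with positive control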
# PAD4 inh: human PAD4 inhibitors, primary screen, biochemical, fluorescence polarization, 1536-well format; Protein-arginine deiminase type-4 (Homo sapiens), Q9UM07; recombinant PAD4, RCA probe fluorescence polarization; inhibition, % at 6.36 µM; hit rate 0.41% among 330,000; AID 485272, 2010;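 active = percent inhibition above a cutoff equal to the mean of all tested compounds plus 3 SD, cut at about 15% in these data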;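 also: 0% = PAD4 with RCA probe and DMSO and 100% = probe without PAD4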
# Target sequence (Q9UM07 whole entry, looked up): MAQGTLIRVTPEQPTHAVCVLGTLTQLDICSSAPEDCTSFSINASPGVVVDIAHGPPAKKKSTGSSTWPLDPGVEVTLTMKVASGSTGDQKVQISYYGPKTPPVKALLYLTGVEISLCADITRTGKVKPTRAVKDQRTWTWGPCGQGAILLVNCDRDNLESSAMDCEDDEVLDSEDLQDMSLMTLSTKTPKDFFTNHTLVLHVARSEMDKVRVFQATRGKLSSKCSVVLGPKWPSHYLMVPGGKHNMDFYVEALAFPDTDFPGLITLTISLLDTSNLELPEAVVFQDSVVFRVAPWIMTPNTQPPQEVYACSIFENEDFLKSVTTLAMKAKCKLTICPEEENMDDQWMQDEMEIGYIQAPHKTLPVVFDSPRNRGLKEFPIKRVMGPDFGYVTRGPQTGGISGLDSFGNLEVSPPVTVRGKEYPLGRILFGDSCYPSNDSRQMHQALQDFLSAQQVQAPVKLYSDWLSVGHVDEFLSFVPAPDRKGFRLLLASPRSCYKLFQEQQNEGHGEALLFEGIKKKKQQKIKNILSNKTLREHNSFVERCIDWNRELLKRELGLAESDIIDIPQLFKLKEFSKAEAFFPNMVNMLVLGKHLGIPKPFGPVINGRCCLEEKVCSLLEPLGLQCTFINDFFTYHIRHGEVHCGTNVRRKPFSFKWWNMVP
# Fam108B counter: mouse Fam108B serine hydrolase inhibitors, primary screen, counter-screen for RBBP9 inhibitor project, biochemical, fluorescence polarization; recombinant Fam108B, FP-Rh probe fluorescence polarization; inhibition, % at 9.51 µM; hit rate 0.33% among 300,000; AID 1947, 2009;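 active = inhibition above the screen mean inhibition plus 3 SD, computed separately per campaign, cut at about 18% in these data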;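 also: inhibitors lower polarization as less probe binds the enzyme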
# PME-1 inh: PME-1 inhibitors via competitive probe labeling, primary screen, biochemical, fluorescence polarization, FP-Rh probe, HTS | hit rate 0.53% among 320,000 | recombinant PME-1 | inhibition, % at 5.9 µM | AID 2130, 2009;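 active = inhibition above the campaign mean of all compounds plus 3 SD, cut at about 26% in these data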;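 also: competitive labeling of PME-1 active site by serine hydrolase directed probe; 0% = PME-1 with DMSO and 100% = wells lacking PME-1 enzyme; inhibitors block probe labeling so polarization falls and inhibition rises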
# BSA probe FL: compounds interfering with TAMRA-BSA probe, counter-screen for TCR-CD3 interaction inhibitor project, biochemical, fluorescence, TAMRA-labeled BSA; TAMRA-labeled BSA probe fluorescence counterscreen; inhibition, % at 9.4 µM; shares compounds with TCR CD3 inh; hit rate 10% among 1,200; AID 652035, 2013; in the data active = inhibition above about 23%;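 also: 0% = buffer low control and 100% = reference high control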
# TCR-CD3 conf: TCR-CD3 interaction inhibitors, retest, confirmation, biochemical, fluorescence, TAMRA-labeled TCR probe; shares compounds with TCR CD3 inh; TAMRA-labeled TCR probe fluorescence binding assay; inhibition, % at 9.4 µM; hit rate 48% among 1,200; AID 652036, 2013
# PRMT1 confirm: PRMT1 methyltransferase inhibitors, confirmation, biochemical, fluorescence polarization, triplicate. shares compounds with PRMT1 inh. recombinant His-PRMT1, activity-based probe fluorescence polarization. inhibition, % at 2.79 µM. hit rate 42% among 3,300. AID 687036, 2013;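 active = mean inhibition across replicates above the hit cutoff derived for the earlier primary screen, cut at about 22% in these data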
# SIAE inh conf: human SIAE inhibitors, retest, confirmation, biochemical, fluorescence polarization, FP-Rh probe, triplicate. shares compounds with SIAE inh. SIAE FP-Rh activity-based probe. inhibition, % at 9.66 µM. hit rate 13% among 2,300;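 active = mean inhibition of the replicates above the hit cutoff set in the primary screen, cut at about 17% in these data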;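 also: 0% = SIAE with DMSO and probe and 100% = probe without SIAE; inhibitors lower polarization as more probe stays unbound to SIAE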
# * marks the source's active call; other numbers are inactive results; . = not tested or not shown; + = active, no number; ! = a repeat was not active. Hits are enriched below; roughly 2.6% of the tested compounds scored in any of these assays. Rule as the data show it, unless noted: active = inhibition above about 19%; inactive = the rest.
SMILES,PRMT1 inh,SIAE inh,TCR CD3 inh,PAD4 inh,Fam108B counter,PME-1 inh,BSA probe FL,TCR-CD3 conf,others
CC1CN2c3ccc([N+](=O)[O-])cc3CC3(C(=O)N(C)C(=O)N(C)C3=O)C2C(C)O1 (stereo not given),-5,1,-1,2,3,1,.,.,
CC[n+]1c(/C=C/N(C)c2ccccc2)sc2ccc(Cl)cc21,29*,-96,-18,-53,-31,-20,.,.,PRMT1 confirm=5
Cc1ccc(/C=C2/C(=O)NC(=O)N(CCc3ccc(F)cc3)C2=O)o1,12,-26,-3,-14,2,-2,.,.,
O=C1NC(=S)N(c2ccccc2)C(=O)/C1=C/c1ccco1,55*,-18,-53,-18,-5,-28,.,.,PRMT1 confirm=74*
COc1ccc(-c2ccc3c(c2)CN(C(=S)NCCc2ccccc2)Cc2cnnn2-3)cc1,0,-43,26*,.,.,.,8,17,
O=C1NC(=O)N(CCc2ccc(F)cc2)C(=O)/C1=C/c1ccco1,35*,-7,-17,-27,6,-9,.,.,PRMT1 confirm=3
CC[n+]1c(-c2ccccc2)c2cc(N)ccc2c2ccc(N)cc21,37*,54*,90*,.,.,.,103*,93*,PRMT1 confirm=11;SIAE inh conf=67*
CN1C(=O)CCS(=O)(=O)C1c1ccc(Cl)cc1 (stereo not given),-2,5,.,.,.,.,.,.,
Cc1ccc2nc(-c3ccc(CN4CCC(n5nnc6ccccc65)CC4)cc3)c(-c3ccccc3)nc2c1,-3,-8,4,.,.,.,.,.,
CCOC(=O)C1CCCN(c2ccc([N+](=O)[O-])c3nonc23)C1 (stereo not given),122*,21*,140*,.,.,.,168*,134*,PRMT1 confirm=135*;SIAE inh conf=47*
CCCCCCC(=O)c1c(O)n(-c2ccc(OC)cc2)c(=O)[nH]c1=O (tested in a mixture with another compound),-1,11,8,1,3,2,.,.,
NCCc1cc(O)c(O)cc1O,43*!,91*,170*,.,.,.,+,+,
O=C1NC(=S)N(c2ccc(F)cc2)C(=O)/C1=C/c1ccccc1O,2,3,-2,-3,-4,2,.,.,
CN(C)c1cc[n+](CC(O)C[n+]2ccc(N(C)C)cc2)cc1,-3,4,7,-2,2,-1,.,.,
Clc1cccc(NC2=NCCS2)c1,1,3,-10,.,.,.,.,.,
COc1cc(/C=C2/C(=O)NC(=O)N(c3ccccc3)C2=O)ccc1O,-2,9,3,-1,3,4,.,.,
CN(C)[C@@H]1C(=O)C(C(N)=O)=C(O)[C@@]2(O)C(=O)C3=C(O)c4c(O)cccc4[C@@](C)(O)C3C[C@@H]12 (stereo not given in full),19,14,23*,-2,5,-4,-5,-2,
O=C(NCCN1CCC2(CC1)C(=O)NCN2c1ccccc1)c1ccc(Cl)c(Cl)c1,-3,4,1,.,.,.,.,.,
CS(=O)(=O)N1Cc2cc(Br)ccc2-n2nncc2C1,-9,0,-4,.,.,.,.,.,
COC1C(C)OC(OC2CC(C)(O)Cc3cc4c(c(O)c32)C(=O)c2c(O)cc3c(c2C4=O)OC2OC3(C)C(O)C(N(C)C)C2O)C(OC)C1(C)OC (stereo not given),124*,-9,80*,.,.,.,51*,40*,PRMT1 confirm=98*
COc1ccccc1C=C1C(=O)NC(=S)NC1=O,30*,3,-4,.,.,.,.,.,PRMT1 confirm=39*
COC(=O)C1=C(c2ccc(OC)c(OC)c2)C[C@@H]2CC[C@H]1N2C(=O)N1CCOCC1,-2,6,1,1,.,-1,.,.,
CC=C(C)C1(CCC)C(=O)NC(=S)NC1=O,-2,-2,2,.,.,.,.,.,
CC/C(=N\NC(=O)c1ccccc1)c1c(O)n(C2CCCCC2)c(=O)[nH]c1=O,13,18*,20*,-7,7,-2,-4,14,SIAE inh conf=4
CCOC(=O)CNC(=O)N1Cc2cc(Br)ccc2-n2nncc2C1,-1,2,36*,.,.,.,-2,4,
SMILES,PRMT1 inh,SIAE inh,TCR CD3 inh,PAD4 inh,Fam108B counter,PME-1 inh,BSA probe FL,TCR-CD3 conf,others
Cc1ccc(/C=C2\C(=O)NC(=S)N(c3ccccc3F)C2=O)s1,3,-97,45*,-11,-9,-23,-31,-16,
CC1=C2[C@H]3OC(=O)[C@@H](C)[C@@H]3CC[C@@]2(C)C=CC1=O,-3,-2,3,-3,2,6,.,.,
O=C(N/N=C/c1c(O)n(-c2cccc3ccccc23)c(=O)[nH]c1=O)c1ccncc1,4,-1,22*,-5,2,-1,-6,10,
Nc1c2c(nc3ccccc13)CCN(Cc1ccccc1)C2,44*,-1,3,-1,3,-5,.,.,PRMT1 confirm=9
Cc1ccc(/C=C2\C(=O)NC(=S)N(c3ccc(F)cc3)C2=O)s1,11,-33,-27,-12,-3,-5,.,.,
COc1ccc(-c2ccc3c(c2)CN(C(=O)CCc2ccccc2)Cc2cnnn2-3)cc1,2,-11,-4,.,.,.,.,.,
CCOc1cccc(N2C(=O)/C(=C/c3ccco3)C(=O)NC2=S)c1,20,-6,-79,-7,-13,-23,.,.,
O=C1NC(=O)N(c2ccccc2)C(=O)/C1=C/c1ccoc1,4,-7,24*,4,-3,0,-1,4,
CC[n+]1c(/C=C/C=C/c2ccc(N(C)C)cc2)sc2ccccc21,-6,-81,-53,-15,-46,-92,.,.,
COc1ccccc1/C=C1\C(=O)NC(=S)N(c2ccccc2)C1=O,38*,1,-8,0,1,-6,.,.,PRMT1 confirm=21*
CCC1(c2cccc(O)c2)CCCCN(C)C1 (stereo not given),-1,8,-7,1,2,-1,.,.,
CC(C)(C)OC(=O)NCCCCC(N)[P+](=O)O (stereo not given),6,0,.,.,.,.,.,.,
